For experiment [1], the target named is Cytochrome P450 3A4 (Homo sapiens) (UniProt P08684). Description: qHTS Assay for Inhibitors and Substrates of Cytochrome P450 3A4 (AID 884). Further: nearly all actives have a fitted effect of over 50% in size. Further: potency means the concentration at half of the fitted maximal effect. On activity change, negative = inhibition: on the % scale 0 is the no-effect control and ±100 the full control effect. A digest of the protocol:
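20 nM human CYP3A4 with 25 uM Luciferin-PPXE (at KM) in 200 mM KPO4, preincubated 10 min with compound; NADPH regeneration started a 60 min RT reaction. Luciferin detected by luminescence, normalized to 57 uM ketoconazole as full inhibition.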
In general terms: Quantitative high-throughput screening tests each substance at several concentrations.

Experiment [2] shares this target. Description: qHTS Assay for Activators of Cytochrome P450 3A4 (AID 885). Further: nearly all actives have a fitted effect of over 65% in size. Further: potency means the concentration at half of the fitted maximal effect. A digest of the protocol:
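Human CYP3A4 (20 nM) with Luciferin-PPXE at 25 uM (its KM) in 200 mM KPO4; 10 min compound preincubation, then NADPH regeneration and 60 min reaction at RT. Luciferin read by luminescence; normalized to 57 uM ketoconazole full inhibition.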

Experiment [3] in a line: Confirmation and Secondary Assay for Modulators of Hemoglobin Beta Chain Splicing at IVS2 654 locus (AID 910).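 Further: per-well total GFP intensity by laser scanning cytometry after 2-day treatment; % of control where 0% means no effect.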 A digest of the protocol:
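HeLa cells stably carrying EGFP interrupted by mutant beta-globin IVS2-654 intron (CMV-driven) were treated with compound for 2 days at 37C; corrected splicing was scored as total peak GFP intensity per well (488 nm excitation, 500-520 nm emission).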

Experiment [4] in a line: Confirmation and Secondary Assay for Modulators of Hemoglobin Beta Chain Splicing at IVS2 705 locus (AID 930).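 Further: HeLa cells stably expressing the EGFP-705 splicing reporter; GFP fluorescence per well restored by corrected splicing of the IVS2-705 intron in EGFP; % of control where 0% means no effect.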 A digest of the protocol:
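Fluorescence gain (488 nm laser, 500-520 nm PMT) reflects restored correct splicing of a mutant IVS2-705 intron inside EGFP in stably transfected HeLa cells after 2-day compound treatment.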

A short description of experiment [5]: qHTS Assay for Lipid Storage Modulators (AID 1519; calls by dose curve; further: potency means the concentration at half of the fitted maximal effect; on activity change, negative = inhibition: on the % scale 0 is the no-effect control and ±100 the full control effect). The following applies: Drosophila S3 cells, BODIPY lipid droplet/cell ratio, laser cytometry, cells loaded with oleic acid; for activity change, negative = inhibition: at 57.5 µM (top of the series). A digest of the protocol: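 Cells seeded at 5,000 per well were treated with compounds over a concentration series and loaded with oleic acid (400 uM, as added). Lipid droplet fluorescence (488 nm excitation, 500-530 nm channel) was read by laser-scanning cytometry and normalized to 20 uM Triacsin C.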

Experiment [6] addresses Luciferin 4-monooxygenase (Photinus pyralis) (UniProt P08659). Briefly: Biochemical firefly luciferase enzyme assay for NPC (AID 624030).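 Further: purified P. pyralis luciferase at 10 nM with luciferin and ATP substrate; 0% = DMSO and -100% = full luciferase inhibition by PTC124 control; nearly all actives have a fitted effect of over 70% in size.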 A digest of the protocol:
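Counter-screen for direct inhibition of the luciferase enzyme by approved-drug library compounds, run at 10 nM enzyme in 50 mM Tris acetate (final). Luminescence was read within 5 min of enzyme-buffer addition and normalized to PTC124 versus DMSO (0%).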

Experiment [7] deals with DNA dC->dU-editing enzyme APOBEC-3G (Homo sapiens) (UniProt Q9HC16). Description: qHTS for inhibitors of Vif-A3G interactions: Validation (AID 588379). Further: 0% is about no effect. A digest of the protocol: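 HeLa cells stably expressing Vif and A3G-eYFP, 700 cells/well, incubated overnight at 37 deg C, then exposed to compound overnight at 37 deg C. Inhibition of Vif-mediated degradation read as increased yellow fluorescence (Ex 488/Em 500-530) by laser-scanning cytometry.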

Setting [8] is: measured here: cell count channel max response.
Where [9] appears, read: measured here: lipid channel max response.

Consider 22 compounds from PubChem BioAssay (NCATS).

Molecules are shown by their SMILES. Inconclusive results are not listed. The source made the active and inactive calls. Unless noted, the call rests on the fitted dose curve; in most records, active means well fitted curve in the direction sought with a large enough effect; inconclusive means small, poorly fitted or top-dose-only effect, or another doubt; inactive means no such curve, though single readings can be large; an effect the other way counts as inactive or inconclusive.

Chain of DNA dC->dU-editing enzyme APOBEC-3G (Homo sapiens) (Q9HC16 whole entry, looked up): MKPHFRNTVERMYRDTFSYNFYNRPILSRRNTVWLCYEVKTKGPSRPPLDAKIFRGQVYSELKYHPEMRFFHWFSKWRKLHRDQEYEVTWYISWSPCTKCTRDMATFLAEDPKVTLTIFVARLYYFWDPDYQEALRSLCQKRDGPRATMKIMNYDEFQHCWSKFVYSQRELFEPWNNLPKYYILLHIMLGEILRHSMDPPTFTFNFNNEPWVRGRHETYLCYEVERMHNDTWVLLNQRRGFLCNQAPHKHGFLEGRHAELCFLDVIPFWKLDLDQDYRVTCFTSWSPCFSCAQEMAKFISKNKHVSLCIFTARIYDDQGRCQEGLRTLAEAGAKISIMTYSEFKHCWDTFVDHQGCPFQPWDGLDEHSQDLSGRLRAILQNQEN
Chain of Cytochrome P450 3A4 (Homo sapiens) (P08684 whole entry, looked up): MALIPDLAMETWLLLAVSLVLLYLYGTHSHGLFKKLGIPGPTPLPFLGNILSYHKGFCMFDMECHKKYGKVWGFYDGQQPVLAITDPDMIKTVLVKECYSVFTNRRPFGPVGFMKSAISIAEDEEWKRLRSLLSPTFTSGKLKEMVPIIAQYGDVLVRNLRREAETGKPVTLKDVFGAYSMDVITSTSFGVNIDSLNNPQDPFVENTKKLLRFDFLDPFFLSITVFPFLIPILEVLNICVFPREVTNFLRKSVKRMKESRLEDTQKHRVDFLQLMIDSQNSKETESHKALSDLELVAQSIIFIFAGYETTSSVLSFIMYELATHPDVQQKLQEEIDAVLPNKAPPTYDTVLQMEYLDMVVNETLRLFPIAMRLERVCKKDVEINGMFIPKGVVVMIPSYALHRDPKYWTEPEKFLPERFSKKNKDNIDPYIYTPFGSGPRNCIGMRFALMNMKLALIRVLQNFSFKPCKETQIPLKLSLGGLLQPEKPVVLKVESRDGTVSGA
Chain of Luciferin 4-monooxygenase (Photinus pyralis) (P08659 whole entry, looked up): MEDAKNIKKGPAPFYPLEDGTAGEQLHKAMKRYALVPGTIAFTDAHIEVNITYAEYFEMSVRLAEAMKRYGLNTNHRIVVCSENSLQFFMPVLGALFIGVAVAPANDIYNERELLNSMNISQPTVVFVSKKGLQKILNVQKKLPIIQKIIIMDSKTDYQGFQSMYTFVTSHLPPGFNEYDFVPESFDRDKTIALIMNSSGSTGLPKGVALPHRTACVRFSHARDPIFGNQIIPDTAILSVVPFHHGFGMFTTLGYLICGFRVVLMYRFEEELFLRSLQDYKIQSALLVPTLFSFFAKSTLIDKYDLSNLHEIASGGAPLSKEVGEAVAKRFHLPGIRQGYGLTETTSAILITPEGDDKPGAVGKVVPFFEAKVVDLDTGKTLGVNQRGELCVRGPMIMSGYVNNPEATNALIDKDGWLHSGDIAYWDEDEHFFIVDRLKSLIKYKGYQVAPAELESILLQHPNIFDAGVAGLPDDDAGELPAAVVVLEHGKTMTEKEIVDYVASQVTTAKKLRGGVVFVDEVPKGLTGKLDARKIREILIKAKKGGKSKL

As to `CC(=O)OC1CC2C(C)(C)C(O)CC[C@@]2(C)C2CC[C@@]3(C)C(c4ccoc4)OC(=O)C4OC43[C@]12C` (stereo partly specified), the Potency in experiment [1] was 2.51 µM (active). Also, the Potency entry in experiment [2], in experiment [3] and in experiment [4] was “inactive” each time. Further, in experiment [5], the activity change, negative = inhibition is -20.5% (inactive). The max response in experiment [5] (setting [8]) is -7.63%; in experiment [5] (setting [9]), -27.3%.
For `CO/N=C(\C(=O)NC1C(=O)N2C(C(=O)OCOC(=O)C(C)(C)C)=C(/C=C\c3scnc3C)CSC12)c1csc(N)n1` (stereo unspecified), the Potency entry in experiment [3], in experiment [4] and in experiment [6] was “inactive” throughout. For the same compound, the activity change, negative = inhibition in experiment [5] is 12.3% (inactive). Also, the max response in experiment [5] (setting [8]) was -4.33%; in experiment [5] (setting [9]), 11.5%.
With `NC(Cc1c[nH]c2ccccc12)C(=O)NCC(=O)O` (stereo unspecified), the Potency result in experiment [1] is “inactive”. In experiment [5], the activity change, negative = inhibition is 2.26% (inactive). The max response in experiment [5] (setting [8]) is -12.4%; in experiment [5] (setting [9]), -10.5%. The compound was called inactive in experiment [7].
`COc1c2ccoc2nc2c(OC)c(OCC(O)C(C)(C)O)ccc12` (stereo unspecified): the Potency entry in experiment [2], in experiment [3] and in experiment [4] was “inactive” throughout. The activity change, negative = inhibition in experiment [5] is 9.6% (inactive). Moreover, the figures for the max response in experiment [5] (setting [8]) and in experiment [5] (setting [9]) were 16.9% and 29.2%, respectively. Further, the compound was classed as inactive in experiment [7].
As for `COc1ccc2c(c1)OCC(Cc1ccc(O)c(OC)c1)C2=O` (stereo unspecified), in experiment [1], the Potency was 2 µM (active). Moreover, the Potency result in experiment [2], in experiment [3] and in experiment [4] was “inactive” each time. Moreover, in experiment [5], the activity change, negative = inhibition was 13.3% (inactive). Further, the max response is 8.4% in experiment [5] (setting [8]) and 29.2% in experiment [5] (setting [9]).
For `CC(C)C1=CC2=CC[C@@H]3[C@@](C)(C(=O)O)CCC[C@]3(C)C2CC1` (stereo partly specified), the Potency entry in experiment [1] was “inactive”. Moreover, the activity change, negative = inhibition in experiment [5] is 0.573% (inactive). Moreover, the figures for the max response in experiment [5] (setting [8]) and in experiment [5] (setting [9]) were -0.0856% and -0.672%, respectively. Moreover, the compound was called inactive in experiment [7].
For `C=C1CCC(OC(C)=O)/C(C)=C/CC2[C@H]1CC2(C)C` (stereo partly specified), the Potency in experiment [1] is 31.6 µM (active). Moreover, the Potency result in experiment [2], in experiment [3] and in experiment [4] was “inactive” in each case. Further, in experiment [5], the activity change, negative = inhibition is 1.96% (inactive). The figures for the max response in experiment [5] (setting [8]) and in experiment [5] (setting [9]) were 2.53% and 5.33%, respectively.
`CC(=O)OC1CC[C@]2(C)C(CC[C@@]3(C)C2C(=O)C=C2C4C(C)C(C)CC[C@@]4(C(=O)O)CCC23C)C1(C)C` (stereo partly specified): the Potency in experiment [1] was 25.1 µM (active). Besides, the Potency entry in experiment [2], in experiment [3] and in experiment [4] was “inactive” in each case. For the same compound, the activity change, negative = inhibition in experiment [5] is 0.887% (inactive). Besides, the max response in experiment [5] (setting [8]) came to 18.2%; in experiment [5] (setting [9]) it was 20.8%.
Turning to `COC(=O)CC1C(C)(C)C(=O)C2CC3=C(CC[C@]4(C)C3=CC(=O)OC4c3ccoc3)[C@@]1(C)C2=O` (stereo partly specified), the Potency in experiment [1] was 2.51 µM (active). Also, the Potency entry in experiment [2], in experiment [3] and in experiment [4] was “inactive” throughout. The activity change, negative = inhibition in experiment [5] was -1.73% (inactive). In addition, the max response worked out at 16% in experiment [5] (setting [8]) and 14.2% in experiment [5] (setting [9]).
As for `O=c1c2ccccc2oc2cc(O)c(C3COCC(CO)C(O)C(O)C3O)c(O)c12` (stereo unspecified), in experiment [1], the Potency result was “inactive”. In addition, the activity change, negative = inhibition in experiment [5] is 16.5% (inactive). Also, the max response stood at 22.8% in experiment [5] (setting [8]) and 36.9% in experiment [5] (setting [9]). Moreover, the outcome in experiment [7] was inactive.
As to `O=C(/C=C/c1ccc(O)c(O)c1)O[C@@H]1C[C@@](O)(C(=O)O)C[C@H](O)[C@@H]1O`, the Potency result in experiment [1] was “inactive”. Besides, the activity change, negative = inhibition in experiment [5] was -7.73% (inactive). For the same compound, the max response in experiment [5] (setting [8]) was 3.01%; in experiment [5] (setting [9]), -5.95%. For the same compound, in experiment [7], the compound was called inactive.
Regarding `CC[C@@H]1OC(=O)[C@@H](C)[C@H](O[C@H]2C[C@@](C)(OC)[C@@H](O)[C@H](C)O2)C(C)[C@H](O[C@H]2O[C@@H](C)C[C@@H](N(C)C)[C@@H]2O)[C@@](C)(O)C[C@H](C)C(=O)[C@@H](C)[C@H](O)[C@@]1(C)O` (stereo partly specified), the Potency in experiment [1] was 15.8 µM (active). In addition, the Potency entry in experiment [2] is “inactive”. For the same compound, the activity change, negative = inhibition in experiment [5] was 6.26% (inactive). Besides, the max response in experiment [5] (setting [8]) stood at 3.51%; in experiment [5] (setting [9]), 7.04%. The compound was called inactive in experiment [7].
Turning to `C=C1C2=CC(=O)OC(c3ccoc3)[C@]2(C)CCC1[C@]1(C)C=CC(=O)C(C)(C)C1CC(=O)OC` (stereo partly specified), the Potency in experiment [1] was 3.98 µM (active). Also, the Potency result in experiment [2], in experiment [3] and in experiment [4] was “inactive” in each case. The activity change, negative = inhibition in experiment [5] is -2.8% (inactive). Also, the max response in experiment [5] (setting [8]) amounted to 12.4%; in experiment [5] (setting [9]) it was 11.5%.
In the case of `C=C1CC[C@@H]2O[C@@]2(C)CC[C@H]2[C@H]1CC2(C)C`, the Potency result in experiment [2] was “inactive”. Also, in experiment [5], the activity change, negative = inhibition was 1.31% (inactive). Besides, the values for the max response in experiment [5] (setting [8]) and in experiment [5] (setting [9]) were 22.2% and 21.2%, respectively. In addition, the result in experiment [7] was inactive.
Regarding `CCC(C)C(=O)OC1C2CC3=C4CC(=O)OC(c5ccoc5)[C@]4(C)CCC3[C@@](C)(C2=O)C(CC(=O)OC)C1(C)C` (stereo partly specified), the Potency in experiment [1] was 6.31 µM (active). For the same compound, the Potency result in experiment [2], in experiment [3] and in experiment [4] was “inactive” throughout. For the same compound, the activity change, negative = inhibition in experiment [5] is -2.94% (inactive). In addition, the max response in experiment [5] (setting [8]) is -4.4%; in experiment [5] (setting [9]), -5.82%.
For `COc1ccc(CC(=O)c2ccc(O)cc2O)cc1`, the Potency in experiment [1] was 12.6 µM (active). For the same compound, the Potency entry in experiment [2], in experiment [3] and in experiment [4] was “inactive” throughout. Besides, the activity change, negative = inhibition in experiment [5] is 4.14% (inactive). Moreover, the results for the max response in experiment [5] (setting [8]) and in experiment [5] (setting [9]) were -22.7% and -16.5%, respectively.
Turning to `CC(=O)OC1CC2C(C)(C)C(=O)C=C[C@]2(C)C2CC[C@@]3(C)C(c4ccoc4)OC(=O)C4O[C@@]43[C@]12C` (stereo partly specified), the Potency in experiment [1] was 12.6 µM (active). Besides, the Potency result in experiment [2], in experiment [3] and in experiment [4] was “inactive” each time. In addition, the activity change, negative = inhibition in experiment [5] is -1.71% (inactive). Further, the max response in experiment [5] (setting [8]) and in experiment [5] (setting [9]) was 11.5% throughout.
As for `COc1ccc2c(c1)OC1(O)COc3cc(OC)c(OC)cc3C1=C2` (stereo unspecified), the Potency in experiment [1] was 7.94 µM (active). Besides, the Potency result in experiment [2], in experiment [3] and in experiment [4] was “inactive” in each case. In addition, in experiment [5], the activity change, negative = inhibition is 0.865% (inactive). Further, the max response was -18.4% in experiment [5] (setting [8]) and -15.5% in experiment [5] (setting [9]).
On to `COc1c(-c2coc3cc4c(cc3c2=O)CC(O)C(C)(C)O4)ccc2c1C=CC(C)(C)O2` (stereo unspecified), for which the Potency entry in experiment [1], in experiment [3] and in experiment [4] was “inactive” each time. Also, the values for the Potency in experiment [2] and in experiment [5] were 2.51 µM (active) and 0.0708 µM (active), respectively. In addition, the values for the max response in experiment [5] (setting [8]) and in experiment [5] (setting [9]) were -20.3% and -70.3%, respectively.
As for `COC(=O)CCC(C)C1CCC2C3CC[C@H]4CC(O)CC[C@@]4(C)C3CC(O)[C@]12C` (stereo partly specified), the Potency entry in experiment [1], in experiment [3] and in experiment [4] was “inactive” throughout. Moreover, the activity change, negative = inhibition in experiment [5] is 1.15% (inactive). Also, the max response in experiment [5] (setting [8]) was -3.87%; in experiment [5] (setting [9]), -3.09%.
In the case of `COC(=O)CC1C(C)(C)C(O)C2CC3=C4CC(O)OC(c5ccoc5)[C@]4(C)CCC3[C@@]1(C)C2=O` (stereo partly specified), in experiment [1], the Potency is 3.16 µM (active). Moreover, the Potency result in experiment [2], in experiment [3] and in experiment [4] was “inactive” each time. In addition, in experiment [5], the activity change, negative = inhibition was -6.39% (inactive). In addition, the max response in experiment [5] (setting [8]) worked out at 8.85%; in experiment [5] (setting [9]), 5.28%.
Turning to `COc1cc(O)c(C(C)=O)c(OC)c1`, the Potency in experiment [1] is 25.1 µM (active). Besides, the Potency result in experiment [2], in experiment [3] and in experiment [4] was “inactive” in each case. For the same compound, the activity change, negative = inhibition in experiment [5] is 4.43% (inactive). Besides, the max response worked out at 20% in experiment [5] (setting [8]) and 28.9% in experiment [5] (setting [9]).
